# Active and inactive are the calls of the source.
# Legend:
# [1] = tested on: Human papillomavirus type 1a protein E7 (residues 44-93); test: HPV1a E7 fragment binders on microarrays, primary screen, biochemical, small-molecule microarray, residues 44-93, 635 nm fluorescence (AID 1108); details: small-molecule microarray binding, fluorescence 635 nm; higher = more signal;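 further: E7 fragment applied at 1 µg/mL in TBST for 1 h at 4 C; score combines spot fluorescence with its signal to noise ratio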
# [2] = modulators of HCV replicon luciferase signal, primary screen, HCV replication inhibitor project, Huh7 cells, luciferase reporter (AID 1109); details: 48 h, higher = more signal;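 further: huh7 hepatoma cells harbouring a luciferase neomycin HCV replicon reporter; luciferase luminescence as measure of HCV replicon replication; test concentration not given here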
# [3] = target: Left-right determination factor 2 (Homo sapiens) (UniProt O00292); test: LEFTY2 binders on small-molecule microarrays, primary screen, biochemical, small-molecule microarray, 635 nm fluorescence scan (AID 1110); details: LEFTY2 binding, higher = more signal
# [4] = target: Calmodulin-1 (Homo sapiens) (UniProt P0DP23); test: CALM1 binders on microarrays, EGTA buffer, profiling panel, biochemical, small-molecule microarray, Cy5-labelled CALM1 (AID 1111); details: Cy5-CALM1 binding fluorescence, higher = more signal;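 further: labelled calmodulin applied in Tris saline Tween buffer holding calcium plus EGTA and DTT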
# [5] = target: Calmodulin-1 (Homo sapiens) (UniProt P0DP23); test: calcium-bound CALM1 binders on microarrays, profiling panel, artefact control for SMM control-protein annotation, biochemical, small-molecule microarray, Cy5-labelled CALM1, plus calcium (AID 1112); details: Cy5-CALM1 binding fluorescence, higher = more signal;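 further: score merges spot fluorescence with signal to noise from triplicate slides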
# [6] = small-molecule microarray binders of probe aWnt5a, primary screen, biochemical, biotinylated probe, 635/667 nm fluorescence (AID 1113); details: higher = more signal;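 further: score merges 667 nm fluorescence intensity with signal-to-noise per printed feature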
# [7] = small-molecule microarray binders of probe aShh, primary screen, biochemical, biotinylated probe, 635/667 nm fluorescence (AID 1114); details: higher = more signal;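 further: probe is biotin-labelled aShh protein from a stem cell growth factor screen; measures binding of labelled protein to compounds printed on the slide; score merges feature fluorescence at 667 nm with signal-to-noise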
# [8] = small-molecule microarray binders of probe aNog, primary screen, biochemical, biotinylated probe, 635/667 nm fluorescence (AID 1115); details: higher = more signal;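 further: probe is biotinylated aNog protein used at 0.15 µg/mL for 1 h at 4 C; z-score combines 667 nm fluorescence of each spot with its signal to noise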
# [9] = target: Torsin-1A-interacting protein 1 (Homo sapiens) (UniProt Q5JTV8); test: LAP1 binders from COS7 cell lysate, primary screen, small-molecule microarray, 635/667 nm fluorescence (AID 1116); details: COS7-hLAP1 lysate binding, 635 nm fluorescence, higher = more signal
# [10] = target: Alpha-bungarotoxin (Bungarus multicinctus) (UniProt P60615); test: alpha-bungarotoxin binders on microarray, profiling panel, artefact control for SMM control protein annotation, biochemical, small-molecule microarray, Alexa647 label, 635/667 nm fluorescence (AID 1117); details: alpha-BTX-A647 binding fluorescence, higher = more signal
# [11] = target: Albumin (Bos taurus) (UniProt P02769); test: bovine serum albumin binders on microarray, profiling panel, artefact control for SMM control protein annotation, biochemical, small-molecule microarray, Alexa647 label, 635/667 nm fluorescence (AID 1118); details: BSA-A647 binding, fluorescence 635 nm, higher = more signal;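 further: score merges 667 nm emission intensity and signal-to-noise per printed compound spot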
# [12] = small-molecule microarray binders of probe aXIP, primary screen, biochemical, NeuroSMM set, 635/667 nm fluorescence (AID 1119); details: higher = more signal, called active from +8 up or from −8 down;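 further: probe is the protein aXip251-270 applied at 1 µg/mL to compound-printed slides; binding of probe to printed compounds measured as 667 nm fluorescence plus signal to noise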
# [13] = small-molecule binders of probe aNOTCH3, primary screen, biochemical, small-molecule microarray, 635/667 nm fluorescence (AID 1120); details: higher = more signal;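 further: probe is a biotin-tagged antibody raised against NOTCH3 rather than NOTCH3 protein; score merges spot fluorescence near 667 nm with spot signal to noise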
# [14] = small-molecule binders of probe aNOTCH2, primary screen, biochemical, small-molecule microarray, 635/667 nm fluorescence (AID 1121); details: higher = more signal;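 further: score merges feature fluorescence read at 667 nm with its signal to noise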
# [15] = target: Carbonic anhydrase 2 (Homo sapiens) (UniProt P00918); test: CAII small-molecule binders, profiling panel, biochemical, small-molecule microarray, Alexa647-labelled CAII (AID 1122); details: CAII-A647 binding fluorescence, higher = more signal
# [16] = COS7 lysate on small-molecule microarray, probe aHis, 635 nm (AID 1123); details: COS7 cell lysate, fluorescence, higher = more signal;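 further: z-score combines 667nm fluorescence intensity with signal-to-noise per printed compound spot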
# [17] = compound binding in COS7 lysate, probe aLAP1, primary screen, cell lysate, small-molecule microarray (AID 1124); details: probe aLAP1, fluorescence, higher = more signal;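 further: lysate comes from COS7 cells expressing LAP1 and is applied at 0.3 µg/mL; score merges spot fluorescence near 667 nm with signal-to-noise over triplicate slides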
# [18] = tested on: Sam68 (KHDRBS1); test: Sam68 small-molecule binders, primary screen, biochemical, small-molecule microarray, 635 nm fluorescence (AID 1125); details: small-molecule microarray binding, higher = more signal;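 further: score merges 667 nm channel intensity with signal to noise over triplicate slides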
# [19] = tested on: Chordin-like protein 2 (CHRDL2); test: CHRDL2 small-molecule binders, primary screen, biochemical, small-molecule microarray, 635 nm fluorescence (AID 1126); details: small-molecule microarray binding, fluorescence 635 nm; higher = more signal;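 further: printed compound slides probed with Chrdl2 protein at 4 µg/mL for 1 h at 4 C; score merges 667 nm emission intensity with signal to noise over three replicate slides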
# [20] = target: Concanavalin-A (Canavalia ensiformis) (UniProt P02866); test: ConA small-molecule binders, primary screen, artefact control for SMM control protein annotation, biochemical, small-molecule microarray, Alexa647 label, 635 nm (AID 1127); details: ConA-A647 binding fluorescence, higher = more signal;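 further: z combines 667 nm emission intensity with signal-to-noise across three replicate slides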
# Sequence of Concanavalin-A (Canavalia ensiformis) (P02866 whole entry, looked up): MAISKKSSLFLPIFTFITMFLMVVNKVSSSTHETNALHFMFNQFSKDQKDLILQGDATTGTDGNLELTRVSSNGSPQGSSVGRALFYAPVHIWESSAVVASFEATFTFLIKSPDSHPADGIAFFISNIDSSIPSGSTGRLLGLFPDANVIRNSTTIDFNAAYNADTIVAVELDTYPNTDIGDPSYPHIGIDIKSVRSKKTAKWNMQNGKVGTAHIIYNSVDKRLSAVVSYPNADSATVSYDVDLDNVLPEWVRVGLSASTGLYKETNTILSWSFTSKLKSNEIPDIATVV
# Sequence of Alpha-bungarotoxin (Bungarus multicinctus) (P60615 whole entry, looked up): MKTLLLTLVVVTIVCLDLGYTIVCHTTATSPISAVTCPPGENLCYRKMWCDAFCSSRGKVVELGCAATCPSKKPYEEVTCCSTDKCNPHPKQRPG
# Sequence of Albumin (Bos taurus) (P02769 whole entry, looked up): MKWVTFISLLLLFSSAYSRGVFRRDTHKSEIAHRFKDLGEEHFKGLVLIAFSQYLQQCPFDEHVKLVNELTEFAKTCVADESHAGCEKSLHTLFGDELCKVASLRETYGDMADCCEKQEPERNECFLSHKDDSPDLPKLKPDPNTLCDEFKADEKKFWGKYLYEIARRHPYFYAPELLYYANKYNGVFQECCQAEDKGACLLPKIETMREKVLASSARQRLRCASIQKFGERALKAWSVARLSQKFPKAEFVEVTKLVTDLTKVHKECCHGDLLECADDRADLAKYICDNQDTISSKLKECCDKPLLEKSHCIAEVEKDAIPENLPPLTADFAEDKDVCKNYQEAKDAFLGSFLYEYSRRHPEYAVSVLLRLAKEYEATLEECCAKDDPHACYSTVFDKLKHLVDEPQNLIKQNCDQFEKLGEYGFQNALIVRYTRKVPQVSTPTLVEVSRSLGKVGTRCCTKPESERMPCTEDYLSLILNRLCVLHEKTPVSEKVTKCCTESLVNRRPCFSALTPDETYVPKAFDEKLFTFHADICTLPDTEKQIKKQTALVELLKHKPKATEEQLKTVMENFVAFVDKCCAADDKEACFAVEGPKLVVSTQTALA
# Sequence of Torsin-1A-interacting protein 1 (Homo sapiens) (Q5JTV8 whole entry, looked up): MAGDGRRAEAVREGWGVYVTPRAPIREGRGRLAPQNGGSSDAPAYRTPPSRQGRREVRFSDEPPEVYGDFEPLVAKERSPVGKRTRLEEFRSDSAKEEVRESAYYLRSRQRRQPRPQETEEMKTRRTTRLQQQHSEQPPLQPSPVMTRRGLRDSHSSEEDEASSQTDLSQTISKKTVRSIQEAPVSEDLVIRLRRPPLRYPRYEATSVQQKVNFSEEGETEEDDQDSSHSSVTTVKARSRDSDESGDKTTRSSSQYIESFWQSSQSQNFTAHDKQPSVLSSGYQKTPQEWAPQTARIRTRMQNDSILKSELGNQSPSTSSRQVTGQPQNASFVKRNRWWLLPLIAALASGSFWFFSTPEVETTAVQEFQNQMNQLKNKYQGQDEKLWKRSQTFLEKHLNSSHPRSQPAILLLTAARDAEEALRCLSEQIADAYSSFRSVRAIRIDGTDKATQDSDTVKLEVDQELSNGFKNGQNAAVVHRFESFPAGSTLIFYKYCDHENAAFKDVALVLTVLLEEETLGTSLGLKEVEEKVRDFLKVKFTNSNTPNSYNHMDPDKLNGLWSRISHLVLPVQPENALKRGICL
# Sequence of Left-right determination factor 2 (Homo sapiens) (O00292 whole entry, looked up): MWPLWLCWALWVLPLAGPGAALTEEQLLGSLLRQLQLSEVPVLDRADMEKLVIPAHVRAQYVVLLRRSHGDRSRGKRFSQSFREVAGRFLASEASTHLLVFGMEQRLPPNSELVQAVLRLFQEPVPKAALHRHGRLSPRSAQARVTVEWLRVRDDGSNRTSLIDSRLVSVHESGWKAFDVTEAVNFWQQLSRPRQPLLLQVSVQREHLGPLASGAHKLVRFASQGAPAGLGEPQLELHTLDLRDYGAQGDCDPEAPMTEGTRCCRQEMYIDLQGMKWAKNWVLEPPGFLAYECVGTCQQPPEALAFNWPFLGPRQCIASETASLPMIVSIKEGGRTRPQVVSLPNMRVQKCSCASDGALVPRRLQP
SMILES,composite z-score [1],z-score [2],composite z-score [3],composite z-score [4],composite z-score [5],composite z-score [6],composite z-score [7],composite z-score [8],composite z-score [9],composite z-score [10],composite z-score [11],composite Z-score [12],composite z-score [13],composite z-score [14],composite z-score [15],composite z-score [16],composite z-score [17],composite z-score [18],composite z-score [19],composite z-score [20]
COCCCNC(=O)[C@@]1(C)c2ccccc2C(=O)N(Cc2ccccc2)[C@H]1c1ccc(CO)cc1,1.38,-1.86,-2.9,-0.652,-0.634,-0.124,0.0284,-0.255,1.64,-0.564,0.172,0.45 (inactive),-0.274,-0.189,0.397,2.62,0.848,0.203,-1.5,0.17
COC(=O)[C@@]1(Cc2ccc(OC)cc2)[C@H]2c3cc(C(=O)N(C)C)n(CCSCCO)c3C[C@H]2CN1C(=O)c1ccccc1,1.39,-1.41,-0.675,2.02,0.954,0.149,0.234,-0.553,0.904,0.569,0.905,-0.786 (inactive),0.182,0.407,0.844,2.4,-0.0747,1.23,-0.186,1.13
CN(C)CCCC[C@@H]1NC(=O)[C@@H]2C[C@H](C(=O)NCc3ccc(F)cc3)[C@H](c3cccc(OCCO)c3)N2C1=O,1.17,0.679,0.748,0.337,0.136,-0.1,0.207,-0.399,1.07,0.356,-0.202,-0.398 (inactive),-0.0311,-0.0598,0.569,2,0.776,1.05,0.991,1.11
COc1ccc([Si](C)(C)[C@H]2[C@H](CC(=O)N3CCC[C@H]3CO)O[C@@]3(C(=O)N(Cc4cccc(N5CCC5=O)c4)c4ccccc43)[C@@H]2C)cc1,1.41,-2.36,0.992,-0.105,-0.363,-0.0203,0.265,0.572,0.901,0.872,-0.654,-0.804 (inactive),0.229,-0.0392,0.395,0.789,-0.0115,1.31,0.95,0.759
O=C1O[C@@H](c2ccccc2)[C@@H](c2ccccc2)N2[C@@H](c3ccc(O)cc3)[C@]3(C(=O)Nc4ccccc43)[C@@H](C(=O)NC[C@H](O)c3ccccc3)[C@H]12,1.13,-0.427,0.091,0.843,0.713,-0.0659,-0.0232,-0.0899,0.137,0.262,0.726,0.0895 (inactive),-0.242,-0.0885,0.699,1.66,-0.238,0.607,0.458,0.442
[N-]=[N+]=NCc1ccccc1C[C@]1(C(N)=O)N=C(c2ccc(OCCCO)cc2)O[C@H]1c1ccccc1N=[N+]=[N-],1.4,-0.507,0.308,1.18,0.596,0.193,0.232,1.08,1.71,1.24,0.421,-0.338 (inactive),0.327,0.0185,0.513,1.46,0.312,1.23,-0.652,1.09
CC(=O)NCCCC[C@@H]1NC(=O)[C@@H]2C[C@H](C(=O)NCc3ccc(F)cc3)[C@H](c3ccc(O)cc3)N2C1=O,0.0999,-0.673,0.591,0.0633,-0.72,-0.103,0.785,-0.314,0.362,0.346,-1.25,0.15 (inactive),-0.0391,-0.153,0.715,1.79,0.453,1.02,0.526,1.15
O=P(NCC1(CC2(c3ccccc3)CO2)CC1)(c1ccccc1)c1ccccc1 (stereo not given),-0.498,-1.17,-1.79,-0.0905,0.388,-0.0384,0.826,-0.45,-0.225,-0.879,0.0287,-0.187 (inactive),-0.159,-0.0451,0.692,2.49,0.106,-0.31,-0.821,-0.805
[N-]=[N+]=NCc1ccccc1[C@@H]1OC(c2ccc(OCCCO)cc2)=N[C@]1(Cc1ccccc1)C(=O)O,1.38,-0.297,-0.252,1.14,0.518,-0.0479,0.0711,-0.419,0.767,0.865,0.188,1.38 (inactive),-0.0362,-0.0836,0.607,2.25,-0.324,1.13,-0.817,0.802
CC(C)NC(=O)[C@@]1(c2ccc([N+](=O)[O-])cc2)CC(=O)N(C(C)C)[C@@H]1c1ccc(CO)cc1,0.559,-0.176,-1.86,-0.678,-0.56,-0.197,0.0899,-0.311,-0.534,-0.125,0.697,0.461 (inactive),-0.399,-0.176,0.718,0.859,0.723,0.0001,-1.66,-0.0183
CCCCCN1CC=CC23O[C@@H]4C=CCCOC(=O)C4[C@H]2C(=O)N(CCCO)[C@@H]3C1=O (stereo not given in full),-0.337,-0.726,-0.43,-0.162,-0.591,-0.198,-0.283,-0.0125,-0.643,-0.546,0.538,0.33 (inactive),-0.157,-0.155,0.343,-0.0684,0.0581,-0.0504,-0.277,0.121
C=CC[C@@]1(C(=O)NCc2ccccc2)N=C(c2ccc(OCCCO)cc2)O[C@@H]1c1ccccc1CN=[N+]=[N-],1.41,-2.31,-0.511,1.13,0.429,0.0676,0.448,0.622,1.1,1.28,0.889,1.01 (inactive),0.525,0.117,0.721,2.95,0.88,1.26,-0.58,1.03
C[N+](C)(C)CCCC[C@@H]1NC(=O)[C@@H]2C[C@H](C(=O)NCCCCCCNC(=O)CS)[C@H](c3cccc(OCCO)c3)N2C1=O,-0.568,-0.154,0.382,-0.485,-0.467,-0.233,-0.0553,-0.331,0.567,2.15,-0.658,0.802 (inactive),-0.0984,-0.174,0.332,1.04,0.264,0.129,0.393,-0.258
O=C1OCC=C[C@H]2OC34C=CCN(Cc5ccccc5)C(=O)[C@H]3N(CCCO)C(=O)[C@@H]4[C@@H]12 (stereo not given in full),1.22,-0.789,-0.406,1.19,0.918,0.0474,0.63,0.134,0.627,-0.162,0.792,2.97 (inactive),0.577,0.0753,0.786,3.07,1.08,0.89,-0.888,0.226
O=C1O[C@H](c2ccccc2)[C@H](c2ccccc2)N2[C@H]1[C@@H](C(=O)NC[C@H](O)c1ccccc1)[C@]1(C(=O)Nc3ccc(C#CC4(O)CCCCCC4)cc31)[C@H]2c1ccccc1OCCO,1.36,-3.12,-0.0569,0.9,0.26,-0.145,0.147,0.52,0.791,0.837,0.574,0.228 (inactive),-0.0694,0.0785,0.411,1.45,1.29,1.32,0.117,0.8
CC(=O)n1cc(C(O)C2C=CC3C(=O)N(c4ccccc4)C(=O)C3N2Nc2ccc(C#N)cc2)c2ccccc21 (stereo not given),1.48,-0.41,-0.125,0.449,-0.577,0.155,0.385,1.02,0.557,0.645,0.938,-0.187 (inactive),0.307,0.0753,0.798,2.7,0.53,1.31,-0.776,0.876
COC(=O)[C@@]1(Cc2ccc(OC)cc2)[C@H]2c3cc(C(=O)N4CCCC4)n(C[C@H](O)CO)c3C[C@H]2CN1C(=O)c1ccccc1,0.464,-0.439,-0.416,1.14,0.91,-0.252,1.17,1.59,0.707,0.113,0.947,0.509 (inactive),0.0824,0.0817,0.869,1.62,0.226,-0.0743,-0.229,0.556
COCCOC(=O)N1C(=O)[C@@]2(c3cc(C#CC4(O)CCCCCC4)ccc31)[C@H](c1ccc(O)cc1)N1[C@H](c3ccccc3)[C@H](c3ccccc3)OC(=O)[C@H]1[C@@H]2C(=O)N1CCc2cc(OC)c(OC)cc2C1,-0.213,-0.302,-1.24,-0.548,-0.179,-0.145,0.0756,-0.321,0.282,-0.678,-0.189,0.131 (inactive),-0.239,-0.197,0.859,0.288,0.347,0.0544,-0.861,0.3
COc1cc(CO)cc(I)c1O[C@H]1C=C(C(=O)NCCO)C[C@@H](N(CCc2cccc(F)c2)C(=O)CCC2CCCC2)[C@@H]1O,1.43,-4.65,0.195,2.15,2.16,0.277,0.0952,-0.144,2.99,-0.242,-0.526,0.687 (inactive),0.13,-0.0596,0.117,1.29,1.88,1.3,1.32,0.444
COC(=O)c1c(CC[C@@H](CO)NC(=O)Nc2ncn[nH]2)oc(C(=O)Cc2ccccc2)c1C(=O)OC,0.693,0.0922,0.506,0.0262,-0.828,-0.243,0.158,-0.0144,-0.0045,0.924,-0.145,1 (inactive),0.158,-0.12,0.768,3.22,0.705,0.885,1.08,1.16
